Measurements: the supplement of paper PMC7156485

Columns and labels:
Details in all cases: concentration: 10 µM; 24 h
[1] = tested on: HCC1569; experiment: cell number relative to DMSO (% of DMSO); higher = more cells (less growth inhibition / toxicity)
Procedure, shortened: (§1)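 H1.0 nuclear intensity or cell number is stated as percent of the plate control, based on the median of replicates, and HCC1569 values were smoothed for positional effects. These came from HCC1569 and TDF cells treated with compounds at 10 µM for 24 h at 37 °C in triplicate, then fixed in 3.7% formaldehyde and stained with a rabbit anti-H1.0 antibody, an AlexaFluor 647 secondary and DAPI.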

[2] = tested on: TDF; experiment: as above
Procedure, shortened: as §1

[3] = tested on: TDF; experiment: H1.0 immunofluorescence intensity relative to DMSO (% of DMSO); higher = stronger H1.0 induction, active = 120 or more
Procedure, shortened: as §1

[4] = tested on: HCC1569; experiment: H1.0 immunofluorescence intensity relative to DMSO (% of DMSO); higher = stronger H1.0 induction, active = 140 or more
Procedure, shortened: as §1
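Wherever H1.0 immunofluorescence intensity relative to DMSO is given: TDF is a line of transformed human dermal fibroblasts of mesenchymal origin.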
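Wherever cell number relative to DMSO is given: TDF denotes transformed human dermal fibroblasts of mesenchymal origin.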

Row | SMILES | cell number [1] | cell number [2] | H1.0 immunofluorescence intensity [3] | H1.0 immunofluorescence intensity [4]
1 | Cl.Cl.NCCSSCCN [Cystamine dihydrochloride] | 97.5 | 107 | 93.4 (inactive) | 101 (inactive)
2 | CCC(NC(C)C)C(O)c1ccc(O)c2[nH]c(=O)ccc12.Cl (stereo not drawn) [Procaterol.HCl] | 101 | 105 | 83.2 (inactive) | 112 (inactive)
3 | CC1CC2C(C(O)CC3(C)C2CCC3(O)C(=O)CO)C2(C)C=CC(=O)C=C12 (stereo not drawn) [Methylprednisolone] | 99.4 | 102 | 88.6 (inactive) | 114 (inactive)
4 | CC(=O)OCC(CCn1cnc2cnc(N)nc21)COC(C)=O [Famciclovir] | 103 | 97.4 | 99.2 (inactive) | 111 (inactive)
5 | CC(=O)O.CN=C(N)NCCCC(N)C(=O)O [NG-Monomethyl-L-arginine acetate] | 100 | 102 | 95.6 (inactive) | 101 (inactive)
6 | COC1C(N(C)C(=O)c2ccccc2)CC2OC1(C)n1c3ccccc3c3c4c(c5c6ccccc6n2c5c31)C(=O)NC4 (stereo not drawn) [Staurosporine, N-benzoyl-] | 66 | 53.5 | 82.4 (inactive) | 108 (inactive)
7 | CC(C)[N+](C)(CCOC(=O)C1c2ccccc2Oc2ccccc21)C(C)C.[Br-] [Propantheline bromide] | 99.3 | 107 | 95.1 (inactive) | 96.9 (inactive)
8 | COc1ccccc1N1CCN(CC(O)COc2cccc3ccccc23)CC1.Cl.Cl (stereo not drawn) [Naftopidil dihydrochloride] | 101 | 106 | 101 (inactive) | 101 (inactive)
9 | COc1ccc(S(=O)(=O)Nc2nc(-c3cccc([N+](=O)[O-])c3)c(CN3CCCCC3)s2)cc1OC | 101 | 98.9 | 89.5 (inactive) | 110 (inactive)
10 | COCCc1ccc(OCC(O)CNC(C)C)cc1.COCCc1ccc(OCC(O)CNC(C)C)cc1.O=C(O)C(O)C(O)C(=O)O (racemic) | 99.5 | 106 | 95.6 (inactive) | 108 (inactive)
11 | O=C(C=Cc1ccc(O)cc1)c1ccc(O)cc1O [Isoliquiritigenin] | 96.3 | 99.6 | 89.2 (inactive) | 100 (inactive)
12 | CCC(C)C(CC)C(N)=O (stereo not drawn) [2-ethyl-3-methylpentanamide] | 103 | 107 | 92.3 (inactive) | 96.6 (inactive)
